Here are results for 27 molecules from PubChem BioAssay (Tox21).

Results filed as inconclusive are left out. The source made the active and inactive calls. Unless noted, calls follow the shape of the dose curve; as a rule, active = well fitted curve in the direction sought with a large enough effect in the repeat runs; inconclusive = weak or mixed curves; inactive = no such curve, though single readings can be large; an effect the other way counts as inactive or inconclusive.

The nature of test [1]: qHTS assay to identify aromatase inhibitors - cell viability counter screen (AID 743084).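 Also: cells stimulated with testosterone during compound exposure; nearly all actives have a fitted effect of over 55% in size.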 Also: potency is read from the fitted curve at half-maximal effect. Background: qHTS replaces the single test concentration by a dilution series.
Test [2] concerns the target Aryl hydrocarbon receptor (Homo sapiens) (UniProt P35869). Briefly: qHTS assay to identify small molecule that activate the aryl hydrocarbon receptor (AhR) signaling pathway (AID 743085). Also: nearly all actives have a fitted effect of over 15% in size. Also: potency is read from the fitted curve at half-maximal effect.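 As to activation: HG2L7.5c1 human HepG2 liver cells with stably integrated DRE-driven firefly reporter; series mostly up to about 70 µM.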 Put shortly: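 24 h compound exposure, 37C, HepG2-derived HG2L7.5c1 cells with DRE-responsive luciferase. Readouts: fluorescence viability, then luminescence at room temperature after 30 min.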

Test [3] in a line: qHTS assay to identify small molecule that activate the aryl hydrocarbon receptor (AhR) signaling pathway - cell viability counter screen (AID 743086). Also: nearly all actives have a fitted effect of over 45% in size. Also: potency is read from the fitted curve at half-maximal effect. In a few lines: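 HepG2-AhR-luc (HG2L7.5c1) cells, 4000/well, treated 24 h at 37 C with compound; viability measured as CellTiter-Fluor fluorescence after 30 min in the same wells as the luciferase read.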
For test [4], the target named is Peroxisome proliferator-activated receptor gamma (Homo sapiens) (UniProt P37231). The test can be described thus: qHTS assay to identify small molecule agonists of the peroxisome proliferator-activated receptor gamma (PPARg) signaling pathway (AID 743094; active = well fitted activation curve with a large enough effect in the signal ratio in the repeat runs, not every such curve was filed as active; the % refers to the signal ratio). In a few lines: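 Reporter activation was scored by fluorescence of cleaved LiveBLAzer B/G substrate (1 h, room temperature) in PPARg-bla HEK293H cells previously treated 17 h at 37C with DMSO-dissolved compounds.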

Test [5] has the same target. The test can be described thus: qHTS assay to identify small molecule antagonists of the peroxisome proliferator-activated receptor gamma (PPARg) signaling pathway (AID 743191; calls by dose curve; also: series mostly up to about 63 µM; nearly all actives have a fitted effect of over 30% in size). In a few lines: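 GeneBLAzer PPARg UAS-bla HEK293H cells, 5 h post-plating, exposed to compounds 17 h at 37C. LiveBLAzer B/G FRET substrate added for 1 h at room temperature; beta-lactamase reporter read by fluorescence intensity.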

The nature of test [6]: qHTS assay to identify small molecule antagonists of the peroxisome proliferator-activated receptor gamma (PPARg) signaling pathway - cell viability counter screen (AID 743194). Also: nearly all actives have a fitted effect of over 55% in size. Put shortly:
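Cytotoxicity counter screen in PPARg-bla HEK293H cells, same wells as reporter assay. Compounds plus 50 nM rosiglitazone (final) for 17 h at 37 C, then viability read by CellTiter-Glo luminescence.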

The nature of test [7]: qHTS assay for small molecule agonists of the antioxidant response element (ARE) signaling pathway (AID 743202; active = well fitted activation curve with a large enough effect in the signal ratio in the repeat runs, not every such curve was filed as active; the % refers to the signal ratio). In a few lines: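 HepG2 ARE-bla cells; 16 h treatment at 37 C; FRET-based beta-lactamase fluorescence read after 2 h substrate incubation at room temperature.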
The nature of test [8]: qHTS assay for small molecule agonists of the antioxidant response element (ARE) signaling pathway - cell viability counter screen (AID 743203; calls by dose curve; also: nearly all actives have a fitted effect of over 55% in size). Put shortly:
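Viability counter screen: stably transfected ARE-bla HepG2 line, 16 hrs compound exposure at 37C/5% CO2, ATP-based CellTiter-Glo luminescence measured in the reporter wells.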

A short description of test [9]: qHTS assay for small molecule activators of the heat shock response signaling pathway - cell viability counter screen (AID 743209). Also: nearly all actives have a fitted effect of over 50% in size. Put shortly: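 Viability of HSE-bla HeLa cells is measured with CellTiter-Glo in the wells already used for the reporter read. Compound exposure lasts 5 h at 37 C, and luminescence is read after 30 min at room temperature.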
Test [10] is described as follows: qHTS assay for small molecule activators of the heat shock response signaling pathway (AID 743210; active = well fitted activation curve with a large enough effect in the signal ratio in the repeat runs, with a control signal flat, not every such curve was filed as active; the % refers to the signal ratio;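 also: HeLa cells with beta-lactamase reporter driven by heat shock elements; series mostly up to about 63 µM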). Put shortly:
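Following overnight attachment, HSE-bla HeLa cells received test compounds for 5 h at 37 C; beta-lactamase activity was then detected via FRET substrate fluorescence.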

Sequence of Aryl hydrocarbon receptor (Homo sapiens) (P35869 whole entry, looked up): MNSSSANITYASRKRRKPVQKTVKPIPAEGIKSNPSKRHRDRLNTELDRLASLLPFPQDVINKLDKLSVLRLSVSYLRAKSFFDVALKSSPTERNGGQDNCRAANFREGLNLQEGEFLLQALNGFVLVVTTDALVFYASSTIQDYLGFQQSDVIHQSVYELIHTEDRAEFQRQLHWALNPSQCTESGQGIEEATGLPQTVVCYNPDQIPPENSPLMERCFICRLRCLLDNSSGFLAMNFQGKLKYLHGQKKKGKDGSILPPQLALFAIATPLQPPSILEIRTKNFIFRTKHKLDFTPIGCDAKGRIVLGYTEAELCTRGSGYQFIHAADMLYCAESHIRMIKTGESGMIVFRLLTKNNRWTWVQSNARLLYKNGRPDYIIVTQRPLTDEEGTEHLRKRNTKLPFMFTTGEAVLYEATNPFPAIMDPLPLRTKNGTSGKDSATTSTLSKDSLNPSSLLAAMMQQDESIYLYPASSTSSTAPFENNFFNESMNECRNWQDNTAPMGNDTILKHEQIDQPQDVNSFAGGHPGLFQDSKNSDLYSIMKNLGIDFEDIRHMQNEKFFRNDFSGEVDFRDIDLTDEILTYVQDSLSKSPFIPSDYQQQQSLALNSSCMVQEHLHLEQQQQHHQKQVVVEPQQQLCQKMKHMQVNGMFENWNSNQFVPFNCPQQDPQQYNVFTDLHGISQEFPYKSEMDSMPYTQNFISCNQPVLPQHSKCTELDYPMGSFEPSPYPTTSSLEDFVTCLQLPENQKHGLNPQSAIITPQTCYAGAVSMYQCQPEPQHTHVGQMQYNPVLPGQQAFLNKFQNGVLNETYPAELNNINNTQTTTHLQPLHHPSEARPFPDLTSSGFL
Sequence of Peroxisome proliferator-activated receptor gamma (Homo sapiens) (P37231 whole entry, looked up): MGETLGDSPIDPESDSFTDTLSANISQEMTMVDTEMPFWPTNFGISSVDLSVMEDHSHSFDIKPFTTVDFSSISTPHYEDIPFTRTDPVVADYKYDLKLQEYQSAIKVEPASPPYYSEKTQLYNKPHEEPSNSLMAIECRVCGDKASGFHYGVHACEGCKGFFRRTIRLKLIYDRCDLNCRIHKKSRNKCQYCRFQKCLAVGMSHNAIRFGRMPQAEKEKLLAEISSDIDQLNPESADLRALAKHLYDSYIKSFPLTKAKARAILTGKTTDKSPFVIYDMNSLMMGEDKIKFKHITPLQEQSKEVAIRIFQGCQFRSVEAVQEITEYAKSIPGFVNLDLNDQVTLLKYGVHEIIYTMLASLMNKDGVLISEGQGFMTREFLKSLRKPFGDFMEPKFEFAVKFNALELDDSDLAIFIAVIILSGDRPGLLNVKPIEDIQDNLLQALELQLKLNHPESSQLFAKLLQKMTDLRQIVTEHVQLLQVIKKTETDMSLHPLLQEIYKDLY

Turning to `CNC(=O)[C@H]1O[C@@H](n2cnc3c(NCc4cc(Cl)ccc4OCc4cc(C)no4)ncnc32)[C@H](O)[C@@H]1N`, the Potency entry in [1], in [2], in test [3], in [5] and in test [7] was “inactive” each time. In addition, the call in test [4], in [6], in test [8], in test [9] and in test [10] was inactive.
As to `C[C@H](N)[C@H](O)c1cccc(O)c1`, the Potency result in test [1], in [2], in test [3], in [5] and in [7] was “inactive” in each case. In addition, the outcome in test [4], in test [6], in [8], in test [9] and in test [10] was inactive.
For `CC(CC=O)CCCC(C)(C)O` (stereo not given), the Potency result in test [1], in [2], in test [3], in test [5] and in test [7] was “inactive” throughout. The molecule was classed as inactive in test [4], in test [6], in test [8], in test [9] and in test [10].
Consider `CC(=O)N[C@@H](CCC(=O)O)C(=O)O`, for which the Potency entry in test [1], in [2], in test [3] and in test [5] was “inactive” each time. Moreover, the molecule was called inactive in [4], in test [6], in [8] and in [9].
For `CC(CO)c1ccccc1` (stereo not given), the Potency result in test [1], in test [2], in [3], in test [5] and in test [7] was “inactive” throughout. Besides, the molecule was classed as inactive in test [4], in [6], in [8], in test [9] and in test [10].
Turning to `CC1COc2ccccc2N1` (stereo not given), the Potency result in test [1], in [3], in test [5] and in test [7] was “inactive” throughout. Besides, the Potency in test [2] is 969 nM (active). The molecule was called inactive in [4], in [6], in test [8] and in [9].
As to `O=C(CS(=O)Cc1ccco1)NC/C=C\COc1cc(CN2CCCCC2)ccn1` (stereo not given), the Potency entry in [1], in test [2], in test [3], in test [5] and in test [7] was “inactive” throughout. Moreover, the outcome in test [4], in test [6], in [8] and in [9] was inactive.
On to `O=C(O)CCSSCCC(=O)O`, for which the Potency entry in test [1], in test [2], in test [3], in test [5] and in [7] was “inactive” each time. The molecule was classed as inactive in test [4], in [6], in test [8], in [9] and in test [10].
As for `C=Cc1ccccn1`, the Potency entry in [1], in test [2], in test [3], in test [5] and in test [7] was “inactive” in each case. In addition, the molecule was classed as inactive in test [4], in test [6], in test [8] and in test [9].
On to `CCCOC(OCCC)OCCC`, for which the Potency entry in test [1], in [2], in test [3], in test [5] and in test [7] was “inactive” throughout. In addition, the outcome in test [4], in [6], in test [8], in test [9] and in [10] was inactive.
Turning to `CCN1CCc2nc(N)oc2CC1`, the Potency result in [1], in test [2], in test [3], in test [5] and in [7] was “inactive” each time. Also, the outcome in [4], in test [6], in [8] and in test [10] was inactive.
For `CN1C(C)(C)CCCC1(C)C`, the Potency entry in [1], in [2], in test [3], in test [5] and in test [7] was “inactive” throughout. Also, the molecule was classed as inactive in test [4], in [6], in test [8], in test [9] and in test [10].
Regarding `O=C1CCCC(=O)O1`, the Potency result in [1], in test [2], in [3] and in test [5] was “inactive” in each case. Moreover, the call in [4], in test [8], in [9] and in [10] was inactive.
For the molecule `OCCN(CCO)c1cccc(Cl)c1`, the Potency result in [1], in test [2], in test [3] and in test [5] was “inactive” each time. In addition, the molecule was classed as inactive in test [4], in [6], in test [8], in test [9] and in test [10].
As for `CCOC(=O)c1ccc(OC(=O)CCCCCN=C(N)N)cc1`, the Potency entry in [1], in test [2], in [3] and in [5] was “inactive” throughout. Also, the result in test [4], in test [8] and in [9] was inactive.
As for `CN(C)c1ccc(C=O)cc1`, the Potency result in test [1], in [2], in [3] and in test [5] was “inactive” each time. The molecule was classed as inactive in test [4], in [6], in test [8], in test [9] and in test [10].
On to `BrCc1cccc(Oc2ccccc2)c1`, for which the Potency entry in test [1], in test [2], in test [3] and in test [5] was “inactive” throughout. The outcome in test [4], in test [8] and in [9] was inactive.
For the molecule `CCCCN`, the Potency result in test [1], in [2], in test [3] and in test [7] was “inactive” each time. The call in test [4], in [6], in test [8] and in test [9] was inactive.
Regarding `O=C(OCc1ccccc1)C(=O)OCc1ccccc1`, the Potency result in [1], in test [2], in test [3] and in test [5] was “inactive” in each case. For the same molecule, the outcome in test [4], in test [6], in test [8] and in test [9] was inactive.
In the case of `CCOc1cc(NC(C)=O)ccc1C(=O)OC`, the Potency entry in [1], in [2], in [3] and in test [5] was “inactive” throughout. The molecule was called inactive in test [4], in [8], in [9] and in test [10].
Regarding `C=C1CC/C=C(\C)CC[C@@H]2[C@@H]1CC2(C)C`, the Potency result in [1], in test [2], in [3] and in [5] was “inactive” in each case. Further, the outcome in [4], in test [6], in test [8], in test [9] and in test [10] was inactive.
With `Nc1ccc([N+](=O)[O-])c(N)c1`, the Potency in test [1] and in [3] was 33.5 µM (active) in each case. Besides, the Potency result in test [2] and in test [5] was “inactive” in each case. Also, the molecule was classed as inactive in test [4], in [6], in [8], in [9] and in [10].
With `CC/C=C\CC1=C(C)CCC1=O`, the Potency result in test [1], in [2], in test [3] and in test [5] was “inactive” throughout. Moreover, the outcome in test [4], in test [6], in test [8], in test [9] and in test [10] was inactive.
As for `C=C(C)C(=O)OCCOP(=O)(O)OCCOC(=O)C(=C)C`, the Potency result in test [1], in [2], in test [3] and in [5] was “inactive” in each case. Further, the outcome in test [4], in test [6], in [8], in [9] and in [10] was inactive.
Take `N[C@@H](COP(=O)(O)O)C(=O)O`: the Potency result in test [1], in [2], in test [3], in [5] and in test [7] was “inactive” throughout. Further, the molecule was called inactive in [4], in test [8] and in test [9].
With `CN(C)C(=O)CNC(=O)Cc1ccccc1`, the Potency result in test [1], in [2], in test [3] and in test [5] was “inactive” throughout. Further, the result in [4], in test [6], in [8], in test [9] and in [10] was inactive.
For the molecule `CCOC(=O)c1ncn2c1CN(C)C(=O)c1cc(F)ccc1-2`, the Potency entry in [1], in test [2], in test [3] and in test [5] was “inactive” throughout. Also, the call in test [4], in test [6], in [8], in [9] and in [10] was inactive.
